This note sets out measurements from PubChem BioAssay AID504332 (National Center for Advancing Translational Sciences (NCATS), 2011).

Among all 350,000 compounds or so, about 31,000 (8.9%) were called active. A call without a number means that no potency is given here. Inconclusive results (about 15%) are left out. The call rests on the fitted dose curve; in most records, active means well fitted inhibition curve with a large enough effect; inconclusive means small, poorly fitted or top-dose-only effect; inactive means no such curve, though single readings can be large or run the other way. The full list was thinned out, with actives kept by preference.
Potency means the concentration at half of the fitted maximal effect.

Sequence of Histone-lysine N-methyltransferase EHMT2 (Homo sapiens) (Q96KQ7 913-1193 limits assumed): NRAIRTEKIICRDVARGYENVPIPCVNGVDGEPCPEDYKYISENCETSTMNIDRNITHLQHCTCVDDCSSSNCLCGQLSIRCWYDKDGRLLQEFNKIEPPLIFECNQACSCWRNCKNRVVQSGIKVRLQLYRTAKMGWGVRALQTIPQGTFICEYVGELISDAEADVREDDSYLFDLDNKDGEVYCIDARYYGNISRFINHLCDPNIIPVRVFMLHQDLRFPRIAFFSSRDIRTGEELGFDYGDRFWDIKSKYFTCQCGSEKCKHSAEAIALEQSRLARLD

For this test, the target named is Histone-lysine N-methyltransferase EHMT2 (Homo sapiens) (UniProt Q96KQ7). Description: qHTS Assay for Inhibitors of Histone Lysine Methyltransferase G9a. Further: nearly all actives have a fitted effect of over 75% in size. As to conditions: G9a H3K9 monomethylation, AlphaScreen, 2 h; series mostly up to 59 µM. The procedure, abridged:
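Signal arises when biotinylated H3K9 peptide, once monomethylated, bridges streptavidin donor and antibody-captured acceptor beads. Enzyme at 20 nM was preincubated 15 min with test compounds; peptide 500 nM and SAM 20 uM then reacted for 2 h.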
As for `S=C(NCCc1ccccc1)NCC1CCCO1` (stereo not drawn), the Potency result was “inactive”.

Consider `Cc1ccc(N2CCN(/N=C/c3cccs3)CC2)cc1`, for which the Potency result was “inactive”.

In the case of `C[N+](C)(C)CCNC(=O)c1c(O)c2c([nH]c1=O)CCCC2`, the Potency was 10 µM (active).

For `O=C(c1cc(S(=O)(=O)N2CCOCC2)ccc1Cl)N1CCOCC1`, the Potency result was “inactive”.

`COc1ccc2[nH]cc(/C=C(/C#N)S(=O)(=O)c3ccccc3)c2c1`: the Potency entry was “inactive”.

Consider `CCC(=O)/C=C1\Sc2ccccc2N1CC`, for which the Potency is 50.1 µM (active).

As for `O=C(Oc1ccc([N+](=O)[O-])cc1)c1ccc2ccccc2n1`, the Potency is 12.6 µM (active).

As to `O=C(NC(=O)c1ccccc1)NC(=O)c1ccccc1`, the Potency entry was “inactive”.

For `COc1ccccc1CC(=O)Nc1ccc([N+](=O)[O-])cc1OC`, the Potency entry was “inactive”.

Turning to `CC(=O)c1c(C)n(-c2ccc(N(C)C)cc2)c2ccc(OCC(N)=O)cc12`, the Potency was 50.1 µM (active).

For `O=C(COC(=O)CCc1nc2ccccc2c(=O)[nH]1)Nc1ccc(N2CCOCC2)cc1`, the Potency was 50.1 µM (active).

`O=c1onc(-c2c(F)cccc2F)n1-c1ccccc1Cl`: the activity, negative = inhibition was 22.1% [at 102 µM] (inactive).

For `Cc1ccc(C(=O)Nc2c(C(=O)NC(C)(C)C)oc3ccccc23)cc1`, the Potency result was “inactive”.

Turning to `CCN(CCCNC(=O)c1ccc2c(c1)NC(=O)CN2C)c1cccc(C)c1`, the Potency is 7.94 µM (active).

Regarding `Cc1cccc(NC(=O)CN2CCN(C(=O)C3CCN(C(=O)/C=C/c4ccccc4)CC3)CC2)c1C`, the activity, negative = inhibition was 14.7% [at 2.33 µM] (inactive).

As for `O=C(Nc1nc2ccc(F)cc2s1)c1nc(SCc2ccccc2F)ncc1Cl`, the Potency entry was “inactive”.

For the molecule `CCc1ccc(NC(=O)c2cc3c(=O)n(Cc4cccnc4)ccc3nc2C)cc1`, the Potency entry was “inactive”.

Regarding `Cc1ccc(CN(CC(=O)NCC2CCCO2)S(=O)(=O)c2ccc(C)cc2)cc1` (stereo not drawn), the Potency result is “inactive”.

Take `O=C(CCc1nnc2ccc(NCc3ccco3)nn12)Nc1cc(F)ccc1F`: the Potency result was “inactive”.

For the molecule `CC(C)CN(C(=O)Cn1c(=O)cnc2ccccc21)C1CCS(=O)(=O)C1` (stereo not drawn), the activity, negative = inhibition is 2.69% [at 102 µM] (inactive).

Regarding `CC(O)c1ccc(OCCN(C)c2ccccn2)cc1` (stereo not drawn), the activity, negative = inhibition is -1.26% [at 2.33 µM] (inactive).

With `COc1ccccc1OCC(O)CN1CCOCC1` (stereo not drawn), the Potency entry was “inactive”.

For `COc1cccc(Cn2cnc3c([N+](=O)[O-])c(C)c(C)cc32)c1`, the Potency entry is “inactive”.

For `COc1ccc(-c2cc(C(=O)N(C)CC(=O)Nc3ccccc3Cl)c3ccccc3n2)cc1OC`, the Potency entry was “inactive”.

Take `CC(C)=CCCC(C)CN1CCC(n2nccc2NC(=O)c2ccccc2)CC1` (stereo not drawn): the Potency result is “inactive”.

On to `COc1cccc(-n2cc(C(=O)O)c3ccccc3c2=O)c1`, for which the Potency result was “inactive”.

In the case of `CCN(C(=O)CSc1ncnc2c1cnn2-c1ccccc1)C1CCS(=O)(=O)C1` (stereo not drawn), the activity, negative = inhibition is 7.57% [at 0.501 µM] (inactive).

In the case of `CCc1nc(Nc2ccc3nccnc3c2)c2oc3ccccc3c2n1`, the Potency entry is “inactive”.

For `CC(=O)Nc1cccc(C(=O)Nc2nc(C)cs2)c1`, the activity, negative = inhibition is 24.9% [at 102 µM] (inactive).

As to `COc1cc(NC(=S)N2CCCC(C)C2)cc(OC)c1OC` (stereo not drawn), the Potency was 50.1 µM (active).

As to `Cc1ccc2c(c1)N(C(=O)Nc1ccc(Br)cc1F)CCO2`, the Potency result is “inactive”.

`CCSc1ncc(Cl)c(C(=O)Nc2cc(C)ccc2C)n1`: the Potency entry was “inactive”.

With `CCOC(=O)N1CCN(CCC(=O)Nc2cc(OC)ccc2OC)CC1`, the activity, negative = inhibition was 1.26% [at 102 µM] (inactive).

Consider `CCOc1ccccc1NC(=O)Cn1c2ncccc2c(=O)n1-c1ccc(C)c(C)c1`, for which the Potency result was “inactive”.

`NS(=O)(=O)c1ccc(CNC(=O)c2cccc(Oc3ccccc3)c2)cc1`: the Potency entry is “inactive”.

With `O=C(COC(=O)c1c(Cl)cccc1Cl)Nc1cccc(S(=O)(=O)NC2=NCCCCC2)c1`, the activity, negative = inhibition was -0.124% [at 12.7 µM] (inactive).

On to `O=C(CSCc1cnn(-c2ccccc2)c1-n1cccc1)NCc1ccc(Cl)cc1`, for which the Potency entry is “inactive”.

`CC(Oc1ccc(Br)cc1)C(=O)NC1CCCCCC1` (stereo not drawn): the activity, negative = inhibition was 35.3% [at 12.7 µM] (inactive).

As to `CCOc1ccc(NC(=O)c2ncoc2-c2ccco2)cc1`, the Potency entry was “inactive”.

As to `O=C(Cn1ccc2cc(S(=O)(=O)N3CCCC3)ccc21)NCc1ccccc1`, the Potency entry is “inactive”.

`Cc1ccc(-c2nc(Cn3c(=O)cc(-c4ccccc4)c4c(C)nn(C)c43)c(C)o2)cc1`: the Potency result was “inactive”.

Take `CCN(CC)CCN(C(=O)c1ccc(N2C(=O)CCC2=O)cc1)c1nc2cc3c(cc2s1)OCO3`: the Potency is 35.5 µM (active).

As to `CC(C)COc1ccc(C(=O)OCC(=O)NCCC2=CCCCC2)cc1`, the activity, negative = inhibition was -4.08% [at 102 µM] (inactive).

For the molecule `COCCNC(=O)/C(C#N)=C/c1cccc(OCc2ccccc2)c1`, the activity, negative = inhibition was 2.45% [at 102 µM] (inactive).

Turning to `O=C(/C=C/c1ccccc1)N1CCN(Cc2cc(=O)n3nc(-c4ccccc4F)sc3n2)CC1`, the Potency entry is “inactive”.

Turning to `O=C(N/N=C/c1ccc([N+](=O)[O-])cc1)c1c[nH]c2ccccc12`, the Potency entry is “inactive”.

As for `C=CCN1C(=O)C(Cc2ccc(OCC)cc2)SC1=Nc1ccc(C(=O)O)cc1` (stereo not drawn), the Potency entry is “inactive”.

Take `O=[N+]([O-])c1ccccc1/C=C/CN1CCC(O)CC1`: the Potency was 39.8 µM (active).

With `Cc1c(C)c(C)c2[nH]c(=S)[nH]c2c1C`, the Potency is 1.12 µM (active).

In the case of `Cc1ccc(S(=O)(=O)n2cccc2CO)cc1`, the activity, negative = inhibition is 0.915% [at 2.33 µM] (inactive).

In the case of `O=C(COc1ccc(Cl)cc1[N+](=O)[O-])N1CCCCC1`, the Potency entry was “inactive”.

For `COc1cccc(N(C(=O)c2snc(C(N)=O)c2N)C(C(=O)NCC2CCCO2)c2c[nH]c3ccccc23)c1` (stereo not drawn), the Potency result is “inactive”.

As to `Cc1nn2c(=O)cc(COC(=O)c3cccc(NC(=O)COc4ccccc4Cl)c3)nc2s1`, the Potency entry was “inactive”.

Take `COc1ccc(C/C(C)=N/NC(=O)c2ccncc2)cc1`: the Potency result is “inactive”.

In the case of `Cc1cccn2c(=O)c(C=O)c(Nc3ccc(S(N)(=O)=O)cc3)nc12`, the Potency result was “inactive”.

Regarding `COc1cc(Cl)c(C)cc1NC(=O)CSc1nnc(-c2cccnc2)n1Cc1ccco1`, the Potency is 39.8 µM (active).

In the case of `CCOc1ccc(CNC(=O)c2ccc(CS(=O)c3ccccc3)o2)cc1` (stereo not drawn), the Potency result is “inactive”.

With `CCCNC(=O)c1ccc(Cn2c(SCC(N)=O)nc3ccccc3c2=O)cc1`, the Potency entry was “inactive”.

As to `C/C(CC(=O)NCc1ccc(Cl)cc1)=N\NC(=O)COc1ccc(C)cc1Br`, the Potency entry was “inactive”.

Consider `Cn1nccc1/C=N\NC(=O)c1ccc(Cl)cc1`, for which the Potency result was “inactive”.

Turning to `O=C(NCCS(=O)(=O)NCc1ccc(Cl)cc1)c1ccccc1`, the activity, negative = inhibition is -7.35% [at 102 µM] (inactive).

Turning to `CCOC(=O)C1CCCN(C(=O)/C=C/c2ccc(OC)cc2)C1` (stereo not drawn), the Potency entry is “inactive”.

On to `COc1ccc(N(CCC(=O)NCCc2ccccc2)S(=O)(=O)c2ccc(C)cc2C)cc1`, for which the activity, negative = inhibition was 12.2% [at 12.7 µM] (inactive).

In the case of `COc1cc(OC)cc(-c2nnc(N(C)C(=O)c3ccncc3)s2)c1`, the Potency result was “inactive”.

Take `CN(Cc1ccccc1)C(=O)c1cn(C)c2ccc(S(=O)(=O)N(C)C3CCCCC3)cc2c1=O`: the Potency entry was “inactive”.

With `Cn1c(C(=O)N2CCCC(C(=O)NCc3ccccc3)C2)cc2sccc21` (stereo not drawn), the Potency result is “inactive”.

As for `CCc1cccc(C)c1NC(=O)CSc1nnc(-c2ccco2)n1N`, the activity, negative = inhibition was 11.7% [at 0.501 µM] (inactive).

On to `CCOc1ccc(CCNC(=O)c2ccc3c(c2)sc2nc(-c4ccc(F)cc4)cn23)cc1OCC`, for which the Potency result is “inactive”.

For `Cc1nn(-c2ccccc2)c2c1c(C)c(CCC(=O)NCC1CCCO1)c(=O)n2C` (stereo not drawn), the activity, negative = inhibition is 51.1% [at 102 µM] (inactive).

In the case of `COc1ccccc1N(C(=O)Cn1nnc2ccccc21)C(C(=O)NCc1ccco1)c1ccc(C)o1` (stereo not drawn), the Potency is 50.1 µM (active).

Regarding `Cc1ccc(CSCC(=O)N(C)CC(=O)Nc2ccc(C)cc2)cc1`, the Potency result was “inactive”.

Turning to `O=C(Cc1ccccc1)N1CCN(S(=O)(=O)c2ccc([N+](=O)[O-])cc2)CC1`, the Potency result is “inactive”.

Turning to `O=C(/C=C/Nc1ccc(S(=O)(=O)Nc2cnc3ccccc3n2)cc1)c1cccnc1`, the Potency is 70.8 µM (active).

With `COCCNC(=S)N(CCc1c(C)[nH]c2ccc(C)cc12)Cc1cccnc1`, the Potency was 70.8 µM (active).

Consider `Cc1ccc(/C=C2/SC(=S)N(CCC(=O)NCCCN3CCOCC3)C2=O)cc1`, for which the Potency result was “inactive”.

`CCCCn1c(N)c(N(Cc2ccccc2OC)C(=O)COc2cc(C)ccc2Cl)c(=O)[nH]c1=O`: the Potency result is “inactive”.

In the case of `COc1cccc(-c2ccc3c(c2)S(=O)(=O)c2cccc(C(=O)O)c2C3=O)c1OC`, the activity, negative = inhibition is -17.9% [at 0.501 µM] (inactive).

Consider `CCCN(CC(=O)Nc1ccccc1OC)C(=O)CCC(=O)c1ccc(F)cc1`, for which the Potency result is “inactive”.

On to `CN1C/C(=C/c2cccs2)C(=O)/C(=C\c2cccs2)C1`, for which the activity, negative = inhibition was 1.72% [at 12.7 µM] (inactive).

Consider `Cc1nonc1C(=O)N/N=C/c1ccc(O)cc1`, for which the Potency entry was “inactive”.

Consider `COc1ccccc1NC(=O)CCC(=O)OC(C)C(=O)c1ccccc1` (stereo not drawn), for which the activity, negative = inhibition was -6.17% [at 102 µM] (inactive).

On to `CCCCNC(=S)N/N=C1\CCCCc2ccccc21`, for which the Potency entry was “inactive”.

Take `COc1ccc(-c2nnc(SC(=O)N3c4ccccc4Sc4ccccc43)o2)cc1`: the Potency was 17.8 µM (active).

In the case of `CN1CCN(NC(=O)Nc2ccc(Br)cc2)CC1`, the Potency entry is “inactive”.

As to `c1ccc(CNc2ncnc3[nH]ncc23)cc1`, the Potency result is “inactive”.

For the molecule `Cc1cc(C(=O)N/N=C\C(Br)=C\c2ccccc2)c(C)o1`, the activity, negative = inhibition is -42.4% [at 102 µM] (inactive).

On to `CN(C(=O)CSc1nc2ccc(NC(=O)COc3ccccc3)cc2s1)c1ccccc1`, for which the Potency entry is “inactive”.

On to `CCC(=O)N1N=C(c2ccc(OC)cc2)CC1c1cn(-c2ccccc2)nc1-c1cccs1` (stereo not drawn), for which the Potency result is “inactive”.

As to `COc1ccc(OC)c2[nH]c(=O)c(CCNC(=O)C(C)(C)C)cc12`, the Potency entry is “inactive”.

Take `COc1ccc(NCc2nnc(SCc3ccccc3)n2-c2ccc(OC)cc2)cc1`: the Potency was 50.1 µM (active).

`O=C(Nc1ccc(Cl)cc1)Nc1ccc(C(=O)N2CCOCC2)cc1`: the activity, negative = inhibition is 9.93% [at 102 µM] (inactive).

Turning to `N#Cc1cnn2cc(CCN3CCOCC3)c(-c3ccc(F)cc3)nc12`, the activity, negative = inhibition was 5.85% [at 102 µM] (inactive).

Regarding `O=C(O)CSc1ccc(S(=O)(=O)N2CCCC2)cn1`, the activity, negative = inhibition was -37.2% [at 2.33 µM] (inactive).
